In PubChem BioAssay:
Active and inactive are the calls of the source.

target: Homeobox protein Hox-A13 (Mus musculus) (UniProt Q62424); assay: inhibitors of HoxA13-DNA binding, primary screen, biochemical, fluorescence polarization, labeled oligonucleotide (AID 1185); settings: 15 min, higher = more signal, called active from +8 up or from −8 down
Sequence (Q62424 whole entry, looked up): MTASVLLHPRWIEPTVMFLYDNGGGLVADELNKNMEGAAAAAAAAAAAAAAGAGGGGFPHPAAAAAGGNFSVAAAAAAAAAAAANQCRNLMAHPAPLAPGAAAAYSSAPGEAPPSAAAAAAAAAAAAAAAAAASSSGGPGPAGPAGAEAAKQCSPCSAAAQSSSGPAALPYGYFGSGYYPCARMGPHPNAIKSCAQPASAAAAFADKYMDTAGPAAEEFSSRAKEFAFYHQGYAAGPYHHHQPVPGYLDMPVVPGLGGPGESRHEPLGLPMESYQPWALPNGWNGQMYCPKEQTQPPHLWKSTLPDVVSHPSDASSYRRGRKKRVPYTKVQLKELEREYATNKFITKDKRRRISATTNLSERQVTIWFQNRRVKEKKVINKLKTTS

z-score, inactive:
COCCOC(=O)N1C(=O)[C@@]2(c3cc(C#CCC(C(=O)OC)C(=O)OC)ccc31)[C@H](C(N)=O)[C@H]1C(=O)O[C@H](c3ccccc3)[C@H](c3ccccc3)N1[C@@H]2c1ccccc1OCCO -2.49
C=C(COC)/C(=C/C[C@@H](OC(C)=O)c1cccc(OCCO)c1)c1cnc2ccccc2c1 -5.52
CC(C)[Si](C#Cc1ccccc1)(O[C@H](c1ccccc1)c1cn(Cc2ccccc2)nn1)C(C)C -1.11
C[C@]1(C(=O)O)c2ccccc2C(=O)N(Cc2cc(C(F)(F)F)cc(C(F)(F)F)c2)[C@H]1c1ccc(CO)cc1 -2.61
[N-]=[N+]=NCc1ccccc1[C@H]1OC(c2ccc(OCCCO)cc2)=N[C@@]1(CCS(=O)(=O)c1ccccc1)C(=O)NCCN1CCOCC1 -2.67
C=CC[C@@]1(C(=O)NCCCOC)N=C(c2ccc(OCCCO)cc2)O[C@@H]1c1ccccc1CN=[N+]=[N-] -5.2
CC(=O)NCCCC[C@@H]1NC(=O)[C@H]2C[C@@H](C(=O)O)[C@@H](c3cccc(OCCO)c3)N2C1=O -2.31
C=CCNC(=O)[C@H]1[C@@H]2C(=O)O[C@@H](c3ccccc3)[C@@H](c3ccccc3)N2[C@@H](c2ccc(O)cc2)[C@]12C(=O)Nc1ccccc12 -3.97
Cc1ccc(S[C@]2(C(=O)NC(C)C)CC(=O)N(Cc3ccccc3)[C@@H]2c2ccc(CO)cc2I)cc1 -3.33
COC(=O)c1ccc(OC)c(/C=C\CC(OC(=O)c2ccncc2)c2ccccc2)c1 (stereo unspecified) -5.02
COc1ccc([Si](C)(C)[C@H]2[C@H](CC(=O)N(CCO)Cc3ccccc3)O[C@@]3(C(=O)N(Cc4ccc(N5C(=O)c6cccc7cccc5c67)cc4)c4ccccc43)[C@@H]2C)cc1 -1.38
C=C(C)C1CN([C@H](CO)c2ccccc2)C(=O)/C1=C\c1ccccc1 (stereo partly specified) -1.05
C[N+](C)(C)CCCC[C@@H]1NC(=O)[C@H]2C[C@@H](C(=O)NCCCCCN)[C@@H](c3ccc(O)cc3)N2C1=O -1.12
CC(=O)NCCCC[C@@H]1NC(=O)[C@H]2C[C@@H](C(=O)NCCCCCN)[C@@H](c3ccc(O)cc3)N2C1=O -2.29
O=C1c2ccccc2[C@](Cc2ccccc2I)(C(=O)NCCN2CCOCC2)[C@H](c2ccc(CO)cc2)N1Cc1ccccc1C(F)(F)F -4.81
CCOC(=O)C[C@H]1[C@H](OC(=O)c2ccc(-c3ccccc3)cc2)[C@@H](NC(=O)c2ccc(-c3ccccc3)cc2)c2cc(OCCCO)ccc2N1C(=O)c1ccccc1 -1.22
COC(=O)C1=CC(CCCO)=CC(c2ccc(CN3CCCC3)cc2)N(C)C=C1C(=O)OC (stereo unspecified) -6.09
CCCC1(C(=O)OC)C=C2C(=C(C(C)C)C(=O)C2C)CN1 (stereo unspecified) -6.18
C=CCOC(=O)[C@H]1[C@@H]2C(=O)O[C@@H](c3ccccc3)[C@@H](c3ccccc3)N2[C@@H](c2ccc(OCCOC(=O)[C@H]3C[C@H]4C(=O)NCC(=O)N4[C@H]3c3cccc(OCCO)c3)cc2)[C@]12C(=O)Nc1ccc(I)cc12 0.871
C=CCNC(=O)[C@H]1[C@@H]2C(=O)O[C@@H](c3ccccc3)[C@@H](c3ccccc3)N2[C@@H](c2ccc(O)cc2)[C@]12C(=O)N(C(=O)OCCOC)c1ccc(C#Cc3ccc(OC)cc3)cc12 -1.16
CS(=O)(=O)CCOC(=O)C1=CC(CCCO)=CC(C2CC2)N(Cc2sc3ccccc3c2Cl)C=C1C(=O)OCCS(C)(=O)=O (stereo unspecified) -4.7
CC(C)(C)OC(=O)CC[C@@]1(C(=O)N2CCOCC2)N=C(c2ccc(OCCCO)cc2)O[C@@H]1c1ccccc1CN=[N+]=[N-] -4.94
CN1C(=O)C2C=CC(C(O)c3ccc(I)cc3)N(N(c3ccccc3)c3ccccc3)C2C1=O (stereo unspecified) -1.5
CC(C)(C)OC(=O)N1[C@@H](C=C(Br)Br)COC1(C)C -0.337
CCCN1C(=O)[C@@]2(c3ccc([N+](=O)[O-])cc3)CC(=O)N(C3CCCCC3)[C@@H]2c2ccc(CO)cc21 -1.26
C=CCNC(=O)[C@H]1[C@@H]2C(=O)O[C@@H](c3ccccc3)[C@@H](c3ccccc3)N2[C@@H](c2ccc(OCCO)cc2)[C@]12C(=O)N(C(=O)OCCOC)c1ccc(C#CCC(C(=O)OC)C(=O)OC)cc12 -0.253
